These results are taken from publication PMC5540273 (PLoS ONE, 2017).

SMILES strings stand for the structures.

Some test systems named below: CDC2L2; CDK2; CDK3; CDK4-cyclinD1; CDK4-cyclinD3; CDK4; CDK5; CDK7; CDK8; CDK9; CDKL1; CDKL2; CDKL3; CDKL5; CHEK1; CHEK2; CIT; CLK1.
Holding throughout (details): concentration: 1 μM,replicates: in singlicate; n = 1
For a further assay, the system named is T1, CDC2L5.
T1 construct: gene CDK13

For another assay, the system named is T2, CDK11.
T2 construct: gene CDK19
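Note: KINOMEscan kinase panel screen.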

With `COC(=O)c1cccc(NC(=O)NC2CCN(c3ccnc(NCc4ccc(F)cc4)n3)CC2)c1` [GSK1379860], the “%Inh” value with CDC2L2 turned out to be 0%; in the assay with CDC2L5 it was 0%; in the assay with CDK11, 12%; in the assay on CDK2 it was 0%; in the assay with CDK3, 9%; with CDK4-cyclinD1 it was 0%. Besides, the “%Inh” value in the assay on CDK4-cyclinD3 is 0%; in the assay with CDK4, 0%; in the assay with CDK5, 2%; in the assay with CDK7, 0%; with CDK8 it was 23%; in the assay on CDK9, 0%. For the same molecule, the “%Inh” value in the assay on CDKL1 was determined as 0%; in the assay on CDKL2, 11%; in the assay with CDKL3, 0%; in the assay with CDKL5, 4%; in the assay with CHEK1 it was 18%; in the assay on CHEK2, 0%. The results for the “%Inh” value with CIT and with CLK1 were 33% and 28%, respectively.
`O=C(Nc1cccc(Oc2ccc3nccn3n2)c1)Nc1cccc(C(F)(F)F)c1`: the “%Inh” value was 6% with CDC2L2; 13% in the assay with CDC2L5; 98.7% in the assay with CDK11; 0% in the assay on CDK2; 32% in the assay with CDK3; 33% in the assay on CDK4-cyclinD1. The “%Inh” value with CDK4-cyclinD3 worked out at 0%; with CDK4, 0%; in the assay with CDK5 it was 0%; with CDK7 it was 0%; in the assay with CDK8, 90.9%; in the assay with CDK9 it was 0%. Besides, the “%Inh” value worked out at 0% with CDKL1; 62% in the assay with CDKL2; 0% with CDKL3; 4% in the assay on CDKL5; 0% with CHEK1; 0% with CHEK2. The “%Inh” value with CIT is given as 99.9%; in the assay with CLK1 it was 31%.
In the case of `COc1cc(Nc2nccc(N3CCC(NC(=O)c4cccc(C#N)c4)C3)n2)cc(OC)c1OC` (stereo not shown) [GSK1379751], the “%Inh” value amounted to 36% in the assay on CDC2L2; 0% in the assay with CDC2L5; 12% in the assay with CDK11; 0% in the assay with CDK2; 0% with CDK3; 5% in the assay with CDK4-cyclinD1. The “%Inh” value is on record as 0% with CDK4-cyclinD3; 27% with CDK4; 0% with CDK5; 0% in the assay on CDK7; 6% with CDK8; 0% in the assay on CDK9. Also, the “%Inh” value in the assay with CDKL1 worked out at 0%; in the assay on CDKL2 it was 41%; in the assay with CDKL3, 0%; with CDKL5 it was 0%; in the assay on CHEK1 it was 0%; in the assay on CHEK2, 0%. For the same molecule, the results for the “%Inh” value in the assay with CIT and in the assay on CLK1 were 8% and 4%, respectively.
Turning to `O=c1[nH]cc(-c2ccc(O)cc2)c2sc(-c3ccncc3)cc12` [GSK1033723], the “%Inh” value is 12% in the assay with CDC2L2; 0% with CDC2L5; 0% in the assay with CDK11; 0% with CDK2; 1% with CDK3; 0% with CDK4-cyclinD1. Also, the “%Inh” value in the assay on CDK4-cyclinD3 is listed as 0%; in the assay with CDK4, 31%; in the assay with CDK5, 0%; with CDK7, 0%; with CDK8, 27%; with CDK9 it was 6%. The “%Inh” value in the assay with CDKL1 was 7%; in the assay on CDKL2, 9%; in the assay with CDKL3, 0%; with CDKL5 it was 0%; with CHEK1 it was 0%; in the assay with CHEK2 it was 10%. For the same molecule, the “%Inh” value is recorded as 45% in the assay on CIT and 95.7% in the assay with CLK1.
Consider `O=C(Nc1n[nH]c2cc(-c3ccco3)ccc12)C1CC1` [SB-737447], for which the “%Inh” value in the assay on CDC2L2 was found to be 7%; in the assay with CDC2L5, 19%; with CDK11 it was 0%; with CDK2 it was 49%; in the assay on CDK3, 7%; in the assay with CDK4-cyclinD1 it was 0%. The “%Inh” value with CDK4-cyclinD3 was 6%; with CDK4, 5%; in the assay with CDK5 it was 11%; with CDK7 it was 38%; with CDK8, 0%; with CDK9, 11%. Further, the “%Inh” value with CDKL1 worked out at 29%; in the assay with CDKL2 it was 86%; in the assay on CDKL3, 0%; in the assay on CDKL5, 0%; in the assay with CHEK1 it was 0%; with CHEK2, 16%. Besides, the “%Inh” value came out at 1% in the assay on CIT and 28% with CLK1.
In the case of `O=C(Nc1ccccc1)c1cccc(Oc2ccc3nccn3n2)c1`, the “%Inh” value turned out to be 28% in the assay on CDC2L2; 0% in the assay with CDC2L5; 0% in the assay on CDK11; 0% in the assay with CDK2; 15% in the assay with CDK3; 11% in the assay on CDK4-cyclinD1. The “%Inh” value turned out to be 6% in the assay on CDK4-cyclinD3; 22% in the assay with CDK4; 0% with CDK5; 12% with CDK7; 0% with CDK8; 94.6% in the assay on CDK9. In addition, the “%Inh” value was 0% in the assay on CDKL1; 20% in the assay with CDKL2; 0% in the assay with CDKL3; 0% in the assay with CDKL5; 0% in the assay with CHEK1; 0% in the assay with CHEK2. In addition, the “%Inh” value in the assay on CIT was found to be 32%; in the assay on CLK1, 0%.
As for `CSc1nccc(-c2c(-c3ccc(F)cc3)ncn2CCCN2CCOCC2)n1.Cl` [SB-217146], the “%Inh” value in the assay with CDC2L2, with CDC2L5, in the assay on CDK11, in the assay with CDK2, in the assay on CDK3 and in the assay on CDK4-cyclinD1 was 0% in each case. Moreover, the “%Inh” value is given as 0% in the assay on CDK4-cyclinD3; 16% with CDK4; 0% with CDK5; 12% with CDK7; 1% with CDK8; 0% in the assay with CDK9. Further, the “%Inh” value is on record as 36% in the assay with CDKL1; 10% with CDKL2; 0% in the assay on CDKL3; 11% in the assay with CDKL5; 0% in the assay on CHEK1; 0% in the assay on CHEK2. In addition, the “%Inh” value with CIT and with CLK1 was 0% in each case.
As for `C[C@@H]1CCN(C(=O)N2CCCC2)C[C@@H]1N(C)c1ncnc2[nH]ccc12`, the “%Inh” value with CDC2L2 is 0%; in the assay on CDC2L5, 6%; in the assay on CDK11 it was 2%; in the assay with CDK2, 0%; in the assay with CDK3, 15%; in the assay on CDK4-cyclinD1 it was 21%. For the same molecule, the “%Inh” value in the assay with CDK4-cyclinD3 stood at 8%; in the assay with CDK4, 11%; with CDK5, 18%; with CDK7, 34%; in the assay with CDK8, 24%; in the assay on CDK9, 0%. The “%Inh” value in the assay with CDKL1 was 24%; in the assay on CDKL2, 11%; in the assay with CDKL3 it was 0%; in the assay with CDKL5, 5%; in the assay on CHEK1 it was 9%; in the assay on CHEK2, 0%. The “%Inh” value in the assay with CIT was 13%; in the assay with CLK1 it was 4%.
Regarding `CN(c1ccccc1CNc1nc(Nc2ccc3c(c2)CC(=O)N3)ncc1C(F)(F)F)S(C)(=O)=O`, the “%Inh” value in the assay on CDC2L2 is 0%; in the assay on CDC2L5, 0%; with CDK11 it was 0%; in the assay with CDK2, 58%; in the assay on CDK3, 55%; with CDK4-cyclinD1 it was 0%. The “%Inh” value in the assay with CDK4-cyclinD3 came out at 34%; in the assay on CDK4, 0%; in the assay on CDK5 it was 83%; in the assay on CDK7, 67%; in the assay on CDK8 it was 0%; with CDK9 it was 40%. Also, the “%Inh” value in the assay on CDKL1 amounted to 13%; with CDKL2, 8%; in the assay with CDKL3, 0%; with CDKL5, 0%; with CHEK1, 0%; in the assay with CHEK2 it was 0%. The “%Inh” value came to 10% in the assay on CIT and 95% with CLK1.
Turning to `Cn1cc(-c2cccc3c(N)c(C(N)=O)nnc23)cn1`, the “%Inh” value in the assay with CDC2L2 came out at 7%; with CDC2L5, 10%; with CDK11 it was 19%; in the assay on CDK2, 17%; in the assay with CDK3, 30%; in the assay on CDK4-cyclinD1, 8%. Besides, the “%Inh” value is 7% in the assay with CDK4-cyclinD3; 0% in the assay with CDK4; 3% in the assay with CDK5; 26% in the assay on CDK7; 33% in the assay on CDK8; 0% with CDK9. Also, the “%Inh” value is given as 32% in the assay on CDKL1; 12% in the assay on CDKL2; 7% in the assay on CDKL3; 0% with CDKL5; 0% in the assay with CHEK1; 0% in the assay on CHEK2. In addition, the figures for the “%Inh” value in the assay on CIT and with CLK1 were 10% and 74%, respectively.
Take `Cl.c1ccc(Oc2ccc(Nc3ccnc4cc(-c5ccc(CN6CCNCC6)o5)ccc34)cc2)nc1` [GW567142]: the “%Inh” value is 16% in the assay with CDC2L2; 0% with CDC2L5; 10% in the assay with CDK11; 0% in the assay on CDK2; 0% in the assay on CDK3; 0% in the assay with CDK4-cyclinD1. In addition, the “%Inh” value is reported as 0% in the assay on CDK4-cyclinD3; 14% in the assay with CDK4; 0% with CDK5; 52% in the assay with CDK7; 0% with CDK8; 0% in the assay on CDK9. Further, the “%Inh” value in the assay on CDKL1 came to 0%; with CDKL2, 0%; in the assay on CDKL3 it was 0%; with CDKL5, 0%; with CHEK1, 5%; in the assay with CHEK2 it was 82%. Moreover, the results for the “%Inh” value with CIT and in the assay with CLK1 were 9% and 25%, respectively.
